From ChEMBL document CHEMBL3988442, “University of Dundee, Small-Polar-MMV Screening Library” (2021)
The campaign covered roughly 38,000 compounds. About 1,200 (3.2%) showed an effect of 50% or more. The median lay at about -58%. The list comes from a sample in which strong results are over-represented; it also holds similar structures and randomly drawn compounds.

System: Plasmodium falciparum
Experiment: Calibr Malaria Delayed Death Assay SOP
Type: functional, organism-based
Design: scale not given: in the data most compounds retested in dose-response had high values
Conditions: concentration 4.99e-06 (unit not given; other assays of the set use mol/L)

| SMILES | Percent Effect |
| --- | --- |
| CC(C)c1nc(N2CC(N3CCCCC3C)C2)c2cnn(C)c2n1 (stereo not given) | -59.85% |
| Cc1noc(C)c1CN1CC2(CCN(Cc3c[nH]cn3)CC2)CC1=O | -101.4% |
| CCc1ccc2nc(NCCCN(CCO)CCO)cc(C)c2c1 | 83.32% |
| Cc1cccc(NC(=O)C(C)Oc2ccc3c(c2)OCO3)n1 (stereo not given) | -110.7% |
| COCCn1c2c(ccc1=O)CCN(C(=O)NC1CC1)CC2 | -102.5% |
| CC(C)c1nn(C)c(N(C)C)c1CNCC(O)c1ccccc1F (stereo not given) | -90.64% |
| Cc1ccccc1C1(CN)CCCCC1 | 91.14% |
| CCN(Cc1nc(COC)no1)C(=O)CCn1c(C)cc2ccccc21 | 5.524% |
| CN(Cc1nccn1CC(F)(F)F)C(=O)c1ccc(F)cc1F | -38.32% |
| O=C(COCC1CCCO1)N(Cc1cccnc1)c1ccc(F)cc1 (stereo not given) | -38.29% |
| CNc1cc(N2CCCC2CNCc2cccc(C#N)c2)ncn1 (stereo not given) | -40.51% |
| Cc1cnc(N(C)Cc2cnc3ccccc3n2)nc1N(C)C | -4.617% |
| O=C(C1CC1)N1CCC(c2nc(-c3ccccc3)n[nH]2)CC1 | -99.03% |
| COCCNC(=O)N1CCSC2(CCCCC2)C1 | -161% |
| CCN(CC1CN(Cc2ncc[nH]2)CCO1)c1cccnn1 (stereo not given) | -7.517% |
| COc1ccc(C(=O)NCCN2CCC(c3cccs3)CC2)cc1OC | 29.34% |
| CCS(=O)(=O)N1CCCn2c(nc(CN3CCCC3)cc2=O)C1 | -41.77% |
| Cc1cc(CN(C)C(=O)c2ccc(OCC(F)(F)F)nc2)no1 | -117.9% |
| N#CCCN(C(=O)CN1CCCC1c1ccccc1Cl)c1ccccc1 (stereo not given) | 38.72% |
| CC(C)NC(=O)CNC(C)c1c(F)cccc1Cl (stereo not given) | -63.71% |
| CN(C)CC(C)(C)CN1CCC(c2ccnc(-c3cccc(O)c3)c2)C1 (stereo not given) | 69.12% |
| Cc1ccc(C(=O)O)cc1CNC(=O)CN1CC[C@](C)(O)C(C)(C)C1 | -2.954% |
| NC(=O)c1ccccc1NC(=O)CCN1CCN(CCO)CC1 | -1.535% |
| O=C(c1ccc(S(=O)(=O)NCc2ccon2)cc1)N1CCOCC1 | -26.34% |
| Fc1ccc(CN2Cc3nccn3CC(CN3CCOCC3)C2)cc1.O=C(O)C(F)(F)F.O=C(O)C(F)(F)F (stereo not given) | -18.4% |
| COc1cc(C(=O)NCc2ccc3c(c2)CCCN3C)cc(OC)c1Br | 65% |
| O=C1CCCCN1CCC(=O)N1CCCCC1c1ccc(F)cc1 (stereo not given) | -57.96% |
| COc1ccc(CNC(C)c2ccc(Cl)c(Cl)c2)c(OC)c1OC (stereo not given) | 65.05% |
| Cc1cc(-c2cnn(CCNC(=O)CCn3cccn3)c2C2CC2)on1 | -69.32% |
| CC(C)c1nnc2n1CC(CNCc1cccnc1)CC2 (stereo not given) | -95.11% |
